Data: PubChem BioAssay AID1259372 (The Scripps Research Institute Molecular Screening Center, 2018)
The whole screen tested about 4,700 compounds, of which about 760 (16%) were called active.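 How the source made its calls: active means inhibition above a cutoff derived from the DMSO control wells (cut at about 28% in these data); inactive means the rest.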 The list is a sample of the results.

molecular target: Microphthalmia-associated transcription factor (Homo sapiens) (UniProt O75030); assay: blockers of human MITF dimerization – biochemical, AlphaScreen, triplicate, confirmation (AID 1259372); conditions: AlphaScreen MITF homodimerization, biotin/His-MITF beads; at 2.6 µM; active compounds read high
Sequence (O75030 whole entry, looked up): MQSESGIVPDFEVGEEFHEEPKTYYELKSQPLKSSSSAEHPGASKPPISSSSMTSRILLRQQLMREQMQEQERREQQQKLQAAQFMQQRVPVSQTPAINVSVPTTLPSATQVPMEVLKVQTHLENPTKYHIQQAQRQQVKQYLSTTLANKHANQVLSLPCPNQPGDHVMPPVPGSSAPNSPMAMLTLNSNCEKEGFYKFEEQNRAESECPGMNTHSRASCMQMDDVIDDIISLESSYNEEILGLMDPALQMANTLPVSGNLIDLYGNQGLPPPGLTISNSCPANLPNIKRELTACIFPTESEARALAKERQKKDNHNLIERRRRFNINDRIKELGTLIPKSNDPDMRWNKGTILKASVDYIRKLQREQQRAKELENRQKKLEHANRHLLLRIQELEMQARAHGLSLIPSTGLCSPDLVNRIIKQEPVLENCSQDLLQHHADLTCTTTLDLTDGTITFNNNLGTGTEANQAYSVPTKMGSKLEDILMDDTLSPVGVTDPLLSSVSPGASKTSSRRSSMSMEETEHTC

Row | Compound | inhibition
1 | COc1cccc(OC)c1C(=O)N1CCN(Cc2cccnc2)CC1 | -5.41% (inactive)
2 | O=C(c1ccccc1)N1CCN(C2CCCC2)CC1 | -3.05% (inactive)
3 | Brc1cccc(CN2CCN(Cc3cccnc3)CC2)c1 | 5.44% (inactive)
4 | c1cncc(CCNc2ccc3ncc(-c4cc5ccccc5o4)n3n2)c1 | 2.68% (inactive)
5 | C=CCNC(=O)c1sc(=S)n(CC)c1N | 0.63% (inactive)
6 | CN(CCc1ccccn1)CC(=O)N1CCc2ccccc21 | 12.3% (inactive)
7 | O=[N+]([O-])c1ccccc1CN1CCN(Cc2ccccc2C(F)(F)F)CC1 | 3.85% (inactive)
8 | Cc1nc(NC(=O)c2cc(Br)ccc2Cl)sc1C | 11% (inactive)
9 | CCSc1ccccc1C(=O)N1CCN(c2ccc(-c3ccccn3)nn2)CC1 | 111% (active)
10 | COCCCN1C(=O)c2cccc3c(C(=O)c4ccccc4)ccc(c23)C1=O | 10.4% (inactive)
11 | COc1ccccc1CN1CC(C)OC(C)C1 (configuration not stated) | -2.69% (inactive)
12 | Fc1cccc(CN2CCN(C3CCC(c4ccccc4)CC3)CC2)c1 (configuration not stated) | 11.2% (inactive)
13 | COC(=O)c1sc(NC(=O)c2ccccc2C)c(C#N)c1C | -8.1% (inactive)
14 | COc1ccc(CN2CCN(Cc3ccccc3C)CC2)c(OC)c1OC | -1.26% (inactive)
15 | N#Cc1ccc(/C=N/NC(=O)c2cc([N+](=O)[O-])cc([N+](=O)[O-])c2)cc1 | 3.87% (inactive)
16 | COc1cc(CN2CCN(Cc3cc(OC)c(OC)cc3OC)CC2)cc(OC)c1 | 7.67% (inactive)
17 | OCCOCCN1CCN(Cc2ccc(Cl)cc2)CC1 | 1.57% (inactive)
18 | Cn1c(=O)oc2cc(S(=O)(=O)N3CCC(C(=O)NC(C)(C)C)CC3)ccc21 | -16.9% (inactive)
19 | CCN1CCN(CCOCCOc2ccccc2OCc2ccccc2)CC1 | 2.12% (inactive)
20 | CC(c1ccccn1)N(CCN(C)C)C(=S)Nc1ccccc1F (configuration not stated) | 19.9% (inactive)
21 | CC1CCCC(N2CCN(Cc3ccccc3Cl)CC2)C1 (configuration not stated) | -6.77% (inactive)
22 | CC1CCC2C(=O)N(c3ccc(I)cc3)C(=O)C2C1 (configuration not stated) | -5.9% (inactive)
23 | CN(CCc1ccccn1)Cc1cccnc1 | 8.93% (inactive)

Row | Compound | inhibition
24 | CC(C)(C)NCCOCCOc1ccc(Cl)c(Cl)c1 | 4.77% (inactive)
25 | COc1cc(CN2CCN(C(=O)C(c3ccccc3)c3ccccc3)CC2)cc(OC)c1OC | 5.49% (inactive)
26 | Cn1c(=NC(=O)COc2ccccc2)sc2cc(S(C)(=O)=O)ccc21 | 4.53% (inactive)
27 | COCc1nc2ccccc2n1CCc1noc(-c2ccco2)n1 | 6.8% (inactive)
28 | C=CCNCCOCCOc1cc(C)ccc1C(C)(C)C | 7.1% (inactive)
29 | COc1ccc(CN2CCC(C(=O)N3CCN(Cc4ccccc4)CC3)CC2)cc1 | 13.8% (inactive)
30 | COc1cc(N2CCOCC2)ccc1Nc1cc(Nc2ccccc2-n2cccn2)c(C(F)(F)F)cn1 | 31.5% (active)
31 | Cc1nnc(N2CCC(Cc3ccccc3)CC2)c2ccccc12 | 2.32% (inactive)
32 | COc1cc(CN2CCN(Cc3ccc(C)cc3)CC2)c([N+](=O)[O-])cc1OC | 6.72% (inactive)
33 | CCOc1ccc(CN2CCN(C(=O)c3cccc(Cl)c3)CC2)cc1 | -0.91% (inactive)
34 | C[C@@H](OCc1ccccc1)[C@@H]1NC(=O)[C@H]2CN(C(=O)Nc3cccc(F)c3)CCN2C1=O | 68.9% (active)
35 | COc1ccc(CN2CCN(Cc3ccccc3C(F)(F)F)CC2)cc1OC | 24.4% (inactive)
36 | O=c1c2ccccc2ncn1CCCCOc1ccccc1F | 15.3% (inactive)
37 | c1cc2c(cc1CN1CCN(C3CCCCC3)CC1)OCO2 | -2.28% (inactive)
38 | CCCS(=O)(=O)N1CCN(C(C)C)CC1 | 10.5% (inactive)
39 | CCN(C(=O)Cc1nc(N)n[nH]1)C1(C(=O)Nc2ccccc2)CCCCC1 | 105% (active)
40 | COc1ccc(NC(=O)CN2CCN(C)CC2)c(OC)c1 | 13% (inactive)
41 | CC1CCN(S(=O)(=O)c2ccc(Cl)c(C(=O)Nc3ccccc3[N+](=O)[O-])c2)CC1 | 16.1% (inactive)
42 | CCCS(=O)(=O)N1CCN(Cc2ccccc2Br)CC1 | 7.16% (inactive)
43 | COc1cc(CN2CCN(Cc3cccnc3)CC2)cc(OC)c1OC | 6.15% (inactive)
44 | CC(=O)N1CCN(CC(=O)Nc2ccc(C)c(F)c2)CC1 | -10.5% (inactive)
45 | Cc1ccc(C)c(OCCN2CCOCC2)c1C | 15.2% (inactive)
46 | CC1(C)CC(=O)C2=C(C1)Nc1ccccc1N(C(=O)Cc1ccccc1)C2c1ccc(-c2ccc([N+](=O)[O-])cc2)o1 (configuration not stated) | 12.3% (inactive)

Row | Compound | inhibition
47 | Nc1ccc(S(=O)(=O)O)c2cc(S(=O)(=O)O)cc(O)c12 | 42.7% (active)
48 | COc1ccc(CN2CCN(Cc3cccnc3)CC2)cc1OCc1ccccc1 | 3.98% (inactive)
49 | COc1cccc(OC)c1C(=O)N1CCN(Cc2ccccc2F)CC1 | 6.68% (inactive)
50 | COc1cc(CN(CCN(C)C)Cc2ccccc2)cc(OC)c1 | 15.3% (inactive)
51 | COC(=O)c1cccc(NS(=O)(=O)c2ccc3ccccc3c2)c1C | 1.98% (inactive)
52 | CC(C)c1ccc(C2/C(=C(/O)c3ccccc3)C(=O)C(=O)N2CCN(C)C)cc1 (configuration not stated) | 4.9% (inactive)
53 | Cc1cccc(OCCN2CCNCC2)c1C | -3.54% (inactive)
54 | CCN(Cc1ccccc1)Cc1ccc([N+](=O)[O-])cc1 | -4.11% (inactive)
55 | Cc1n[nH]c(=O)nc1N/N=C/c1cccs1 | 35.1% (active)
56 | CCCCCCOC(=O)c1cc(C(=O)OCCCCCC)c(C)nc1C | -4.67% (inactive)
57 | COc1cc(CN2CCN(Cc3ccccc3Cl)CC2)cc(OC)c1OC | 9.37% (inactive)
58 | CCCn1c(C)cc(-c2csc(NC(=O)Cc3ccsc3)n2)c1C | 21.7% (inactive)
59 | COc1ccc(OC)c(CN2CCN(Cc3ccccc3OC)CC2)c1 | 10.6% (inactive)
60 | CN(C)c1cccc(Nc2ccc(-c3cccc(C=O)c3)cn2)c1 | 65.7% (active)
61 | CSc1ccc(CN2CCN(Cc3cccc(Oc4ccccc4)c3)CC2)cc1 | 6.75% (inactive)
62 | COc1ccc(C2C(C(C)=O)=C(C)N=C3SCC(=O)N32)c(OC)c1 (configuration not stated) | -3.48% (inactive)
63 | CCOc1ccc(OCCCCNCCO)cc1 | 10.6% (inactive)
64 | COc1cccc(/C=C(\C#N)c2nc3ccccc3[nH]2)c1OCc1ccc(Cl)cc1Cl | 0.99% (inactive)
65 | COc1cc(CN2CCN(Cc3ccccc3Br)CC2)cc(OC)c1 | 9.11% (inactive)
66 | O=C1NC(c2ccccc2[N+](=O)[O-])C(C(=O)c2cccs2)C(O)(C(F)(F)F)N1 (configuration not stated) | 4.8% (inactive)
67 | O=C(Nc1ccc2c(c1)OCO2)C(c1ccccc1)N(Cc1ccccc1)Cc1ccccc1 (configuration not stated) | -3.96% (inactive)
68 | COc1ccc(OCCn2ccnc2C)cc1 | -1.1% (inactive)
69 | CC[C@@H]1NC(=O)[C@H]2CN(C(=O)NCc3ccccc3)CCN2C1=O | 73.6% (active)

Row | Compound | inhibition
70 | COc1ccc(C(CNCc2cc(=O)oc3cc4c(cc23)CCC4)N2CCOCC2)cc1 (configuration not stated) | 10.3% (inactive)
71 | CCCCC(=O)NCc1ccc(F)cc1 | 17.4% (inactive)
72 | CCN(CC(=O)NCc1ccc(Cl)cc1)Cn1nnc2ccccc21 | 0.75% (inactive)
73 | Cc1ccc(NC(=O)COC(=O)CCC(=O)Nc2sc3c(c2C(N)=O)CCC3)cc1F | 87.4% (active)
74 | CCN(CC)CCN1COc2c(cc(Cl)c3cccnc23)C1 | 107% (active)
75 | CCN1CCN(CCOCCOc2ccc([N+](=O)[O-])cc2)CC1 | 3.04% (inactive)
76 | COc1cccc(CN2CCN(C(=O)c3ccccc3F)CC2)c1 | -1.9% (inactive)
77 | Cc1cc(NC(=O)CNCCCN(C)C)no1 | 2.39% (inactive)
78 | COc1ccc(C(=O)NCCN2CCN(c3nc4c(C)c(C)ccc4s3)CC2)cc1 | -5.73% (inactive)
79 | O=C(CNCc1ccc(F)cc1)Nc1ccc(N2CCCC2)cc1 | 17.1% (inactive)
80 | CCN1CCN(CCCOc2ccc(C(C)=O)cc2OC)CC1 | 1.36% (inactive)
81 | CN(C)CC(C)(C)CNCc1nnc(-c2ccccc2)o1 | -4.13% (inactive)
82 | Cc1nc2sc(C(c3ccccc3Cl)N3CCC4(CC3)OCCO4)c(O)n2n1 (configuration not stated) | 13.8% (inactive)
83 | COc1ccc(OCCCC(=O)Oc2ccc(OC)cc2)cc1 | 4.29% (inactive)
84 | O=C(NN1C(=O)c2ccccc2C1=O)c1cccc(F)c1 | -16% (inactive)
85 | O=C(CN1CCN(CC(=O)c2ccco2)CC1)Nc1ccc(Cl)c(Cl)c1 | 10.7% (inactive)
86 | CN1CCN(CCC(=O)N/N=C/c2ccsc2)CC1 | -0.75% (inactive)
87 | COc1cc(OC)c(OC)cc1CN1CCN(Cc2ccc(F)cc2)CC1 | -1.09% (inactive)
88 | Cc1ccc(OCCCCNCCN2CCOCC2)c(Br)c1 | 5.77% (inactive)
89 | Cc1cccc(NC(=O)CNCCN2CCCCC2)c1C | 7.31% (inactive)
90 | COc1ccc(COCC(O)CNCC(C)(C)CN(C)C)cc1OC (configuration not stated) | 3.01% (inactive)
91 | CC1CN(CCOc2ccccc2[N+](=O)[O-])CC(C)O1 (configuration not stated) | 6.95% (inactive)
92 | Cc1cc(OCCN2CCN(C)CC2)ccc1C(C)C | -2.72% (inactive)

Row | Compound | inhibition
93 | c1cc2c(cc1CNc1nc(Nc3ccc(N4CCOCC4)cc3)c3ncn(C4CCCCC4)c3n1)OCO2 | 71.3% (active)
94 | CC(NCCCN1CCOCC1)C(=O)Nc1ccccc1 (configuration not stated) | 5.64% (inactive)
95 | COc1ccc(CNCC2CN(CC(C)C)CCO2)cc1 (configuration not stated) | 10% (inactive)
96 | O=C(c1ccc2c(c1)C(=O)N(Cc1cccnc1)C2=O)c1ccc2c(c1)C(=O)N(Cc1cccnc1)C2=O | 51.2% (active)
97 | COc1ccc(NC(=O)c2cc3n(n2)C(C(F)(F)F)CC(c2ccc(OC)c(OC)c2)N3)cc1OC (configuration not stated) | -8.79% (inactive)
98 | c1ccc(CCCCNc2nccc(Nc3ccncn3)n2)cc1 | -1.64% (inactive)
99 | O=C(O)CCCCC1SCC2NC(=O)NC21O (configuration not stated) | 116% (active)
100 | Fc1ccc(CN2CCN(C3CCCC3)CC2)cc1 | 5.12% (inactive)
101 | COc1ccc(CN2CCCC(C(=O)N3CCCCC3)C2)cc1 (configuration not stated) | -32.4% (inactive)
102 | O=C1c2ccccc2C(O)N1Cc1ccccc1Cl (configuration not stated) | -9.08% (inactive)
103 | O=[N+]([O-])c1ccccc1S(=O)(=O)N1CCN(C2Cc3ccccc3C2)CC1 | 4.35% (inactive)
104 | CCN(CC)CC(=O)Nc1c2c(nc3ccccc13)N(c1cccc(C)c1)CC2 | -3.54% (inactive)
105 | CC(=O)c1cccc(N2C(=O)c3cccnc3C2=O)c1 | 0.46% (inactive)
106 | CC(=O)c1ccc(NC(=O)C(C)NCc2ccc(C)cc2)cc1 (configuration not stated) | 3.11% (inactive)
107 | COc1ccc(C(=O)COC(=O)CNS(=O)(=O)/C=C/c2ccc(C)cc2)cc1OC | 7.42% (inactive)
108 | COc1cccc(C(=O)N2CCN(Cc3cc(OC)c(OC)cc3OC)CC2)c1 | 0.86% (inactive)
109 | COc1cccc(CN2CCN(CCCc3ccccc3)CC2CCO)c1 (configuration not stated) | -0.58% (inactive)
110 | COc1ccc(CN2CCN(Cc3cc(OC)ccc3OC)CC2)cc1 | -1.47% (inactive)
111 | N#C/C(=C/c1ccc(-c2ccc3c(c2)C(=O)NC3=O)o1)C(=O)O | 6.58% (inactive)
112 | O=C(O)C1C2C=CC(O2)C1C(=O)Nc1nccs1 (configuration not stated) | -0.18% (inactive)
